# Compound activity (PubChem BioAssay)
# This is a sample that favours compounds with a hit; in the whole collection about 3.8% have one here.
# ADAM10 inh – inhibitors of human ADAM10. actives 0.62% (n = 370,000). recombinant ADAM10, EDANS/DABCYL FRET peptide cleavage, 3 h. O14672. inhibition, % at 7 µM;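 active = inhibition above a per-campaign cutoff equal to the mean of compounds falling between control-based bounds plus 3 SD, cut at about 20% in these data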;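 note: 0% = DMSO wells while the 100% control is not disclosed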
# Target sequence (O14672 214-748 limits assumed): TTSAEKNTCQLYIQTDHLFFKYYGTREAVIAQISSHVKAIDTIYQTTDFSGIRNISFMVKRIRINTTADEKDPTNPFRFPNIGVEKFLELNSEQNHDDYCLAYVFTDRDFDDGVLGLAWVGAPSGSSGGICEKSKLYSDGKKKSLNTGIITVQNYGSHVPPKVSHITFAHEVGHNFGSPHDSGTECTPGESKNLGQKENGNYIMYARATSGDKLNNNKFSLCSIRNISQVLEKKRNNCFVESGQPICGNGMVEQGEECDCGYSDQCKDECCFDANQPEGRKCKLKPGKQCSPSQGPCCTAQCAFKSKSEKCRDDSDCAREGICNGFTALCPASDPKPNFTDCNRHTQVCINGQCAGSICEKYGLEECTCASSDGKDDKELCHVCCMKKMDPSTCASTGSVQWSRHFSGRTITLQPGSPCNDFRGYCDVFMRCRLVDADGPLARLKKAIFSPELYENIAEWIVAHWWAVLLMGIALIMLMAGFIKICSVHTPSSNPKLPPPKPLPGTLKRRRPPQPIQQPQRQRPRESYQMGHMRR
# FGF22 binding – shifts melting point of recombinant human FGF22. Q9HCT0. recombinant FGF22 thermal shift, SYPRO orange fluorescence; percent of sucrose octasulfate shift, DMSO zero. activity (Tm shift, normalised), % at 9.99 µM. actives 1.5% (n = 340,000). AID 651658;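 active = mean Tm shift, scaled 0 neutral to 100 positive control, at about 1.3% or above, every replicate too, limit read from the data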
# proKLK7 act – activates the human kallikrein-7 zymogen; P49862; purified proKLK7, EDANS-DABCYL substrate fluorescence; 100% is mature enzyme control, 0% vehicle; activation, % at 7 µM; actives 0.9% (n = 370,000); AID 652039;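 active = activation above the mean of all tested compounds plus 3 SD, computed per campaign excluding outliers beyond control limits, cut at about 13% in these data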
# Ecoli rRNA inh – inhibits bacterial ribosomal RNA function over humanized ribosomes | actives 1.6% (n = 350,000) | AID 720706 | E. coli WT GFP vs humanized-ribosome RFP mutants, fluorescence, 24 h; hits give low values; DMSO median 0, no signal -100 | GFP signal change (wild-type ribosome), % (no concentration beside the values);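 active = significant combined selectivity score with lowered wild-type GFP, culture density cut under 30%, mutant RFP and density less affected; inactive = any of these conditions unmet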
# ADAM17 inh – inhibitors of human ADAM17; P78536; recombinant ADAM17, EDANS/DABCYL FRET peptide cleavage; inhibition, % at 6.95 µM; actives 0.83% (n = 370,000); AID 720648;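 active = inhibition above the mean of compounds lying between control limits plus 3 SD, set per campaign, cut at about 8.5% in these data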;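 note: 0% = DMSO-only wells as the low control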
# ADAM10 counter – counter-screen for ADAM17 exosite inhibitors: inhibitors of human ADAM10; AID 743256; actives 47% (n = 2,900); shares compounds with ADAM17 inh; recombinant ADAM10, EDANS/DABCYL FRET peptide cleavage, 3 h; inhibition, % at 6.95 µM;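 active = mean inhibition over the triplicate runs exceeds the activity threshold set in the earlier primary screen, cut at about 20% in these data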;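 note: 0% = DMSO wells and 100% = marimastat wells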
# ADAM17 confirm – human ADAM17 inhibition, confirmation | shares compounds with ADAM17 inh | recombinant ADAM17, EDANS/DABCYL QFRET peptide cleavage | inhibition, % at 6.95 µM | actives 65% (n = 2,900) | AID 743257;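 active = mean inhibition across replicates above the hit cutoff set in the primary screen, cut at about 8.5% in these data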;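 note: 0% = DMSO wells and 100% = marimastat wells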
# Active calls of the source: *; nt = not tested or not shown.
SMILES,ADAM10 inh,FGF22 binding,proKLK7 act,Ecoli rRNA inh,ADAM17 inh,ADAM10 counter,ADAM17 confirm
O=C(CN1C(=O)NC2(CCCCCC2)C1=O)Nc1cccc(F)c1,-7,0,0,1,-2,nt,nt
CN1CCS/C1=C/C=C1\SC(=S)N(CC(=O)O)C1=O,15,0,0,31,8.9*,27*,13*
O=C(CSc1nc2ccccc2c(=O)n1-c1ccc(F)cc1)Nc1ccc(Cl)c(S(=O)(=O)N2CCOCC2)c1,14,0,-2,7,7,nt,nt
COc1ccc(S(=O)(=O)N(CC(=O)NCc2ccncc2)Cc2ccccc2)cc1,2,0,0,-1,0,nt,nt
CCCCNC(=O)OCCCN1CCC2(CCC(c3ccccc3)CC2)C1=O (centres undefined),-5,nt,0,nt,1,nt,nt
CC(C)CC(=O)NC(=S)Nc1nc(-c2cccc3ccccc23)cs1,20,nt,1,nt,14*,17,8
C[C@@H]1CN([C@@H](C)CO)C(=O)c2cc(NC(=O)Nc3ccccc3)ccc2O[C@@H](C)CCCCO[C@H]1CN(C)C(=O)CCC(F)(F)F,nt,-1,nt,0,nt,nt,nt
COC(=O)[C@@]12CCCCN1[C@H](c1ccc(SC3CCCCC3)c(OC)c1)[C@@H]1C(=O)N(C)C(=O)[C@@H]12,15,0,0,10,10*,29*,17*
COC(=O)C[C@@H]1C[C@@H]2c3cc(NC(=O)c4cccnc4)ccc3O[C@@H]2[C@@H](CO)O1,nt,0,nt,0,nt,nt,nt
COC(=O)c1ccc2[nH]c(C3(O)CCCCC3)c(C)c2c1,2,0,0,-11,11*,-16,3
CC(C)c1ccc(NS(=O)(=O)c2ccc(-n3cccn3)cc2)cc1,12,0,0,2,9.1*,21*,12*
CNC(=S)N1N=C(c2ccc(Br)cc2)CC1c1ccc(Br)cc1 (centres undefined),15,nt,-1,nt,12*,27*,17*
COc1cccc(C(=O)N/N=C/c2ccc(OC3CSC3)cc2)c1,12,nt,1,nt,9.2*,-3,-1
Cc1ccc(CNC(=O)C(=O)NCC2OCCN2S(=O)(=O)c2ccc(C)cc2)cc1 (centres undefined),-6,0,0,8,11*,-7,1
CCC(=O)N(C)C[C@H]1Oc2cc(-c3cccc(F)c3)ccc2S(=O)(=O)N([C@@H](C)CO)C[C@@H]1C,nt,0,nt,-6,nt,nt,nt
CCCCc1cc(=O)oc2cc(C)c(CN3CCCC3)c(O)c12,5,nt,1,nt,0,nt,nt
CCSc1nsc(NC(=O)Nc2cccc(OC)c2)n1,10,nt,0,-59,11*,15,14*
O=C(O)CNC(=O)C1(NC(=O)OCc2ccccc2)CCCC1,6,0,0,12,8.7*,1,3
COc1ccc(N/C(N)=N/c2nc(C)cc(C)n2)c(OC)c1,-1,0,0,11,-3,nt,nt
C[C@H](CO)N1C[C@H](C)[C@@H](CN(C)S(=O)(=O)c2ccc(F)cc2)Oc2c(NC(=O)c3ccncc3)cccc2C1=O,12,0,-1,-1,10*,1,4
C[C@H](CO)N1C[C@H](C)[C@@H](CN(C)S(=O)(=O)c2ccccc2)Oc2c(NC(=O)c3ccncc3)cccc2C1=O,4,0,0,0,11*,2,6
CSCCC(NS(=O)(=O)c1cccc(C(F)(F)F)c1)C(=O)N(C)CCOc1ccc(Cl)cc1 (centres undefined),17,0,1,-1,11*,41*,21*
CN(C(=O)COC(=O)CCc1c[nH]c2ccccc12)C(c1ccccc1)c1ccccc1,18,0,-1,-3,11*,28*,15*
COc1ccc(C2Nc3ccccc3C(=O)N2NC(=O)c2ccccc2)cc1OC (centres undefined),-150,1,4,1,-38,nt,nt
CC(C)(C)NC(=O)CSc1nc(-c2ccc(F)cc2)cs1,3,0,0,-4,9.1*,3,0
SMILES,ADAM10 inh,FGF22 binding,proKLK7 act,Ecoli rRNA inh,ADAM17 inh,ADAM10 counter,ADAM17 confirm
CCCN1[C@H](C(=O)OC)[C@@H](CO)[C@@H]2Cn3c(ccc(C4=CCCC4)c3=O)[C@@H]21,nt,0,nt,4,nt,nt,nt
CCNC(=O)C[C@@H]1CC[C@H]2[C@@H](COc3ccc(NC(=O)Nc4cccc(F)c4)cc3C(=O)N2C)O1,nt,0,nt,-2,nt,nt,nt
CN(Cc1ccccc1)C(=O)CN1C(=O)NC2(CCCCCCC2)C1=O,5,0,0,0,8.8*,7,8
COC(=O)c1ccc(CN2CC(=O)N3[C@H](CO)[C@H](c4ccc(-c5ccccc5)cc4)[C@@H]3C2)cc1,nt,nt,nt,-2,nt,nt,nt
CCN(C(=O)C1=COCCO1)c1nc2c(C)cccc2s1,5,41,0,2,9.3*,-2,3
COc1ccc2c3c([nH]c2c1)[C@@H](CO)N(C(=O)c1cccc(F)c1)CC31CCN(S(=O)(=O)c2cccs2)CC1,nt,0,nt,-4,nt,nt,nt
C[C@H](CO)N1C[C@H](C)[C@@H](CN(C)C(=O)c2ccc3c(c2)OCO3)Oc2ncc(C3=CCCCC3)cc2C1=O,nt,0,nt,-5,nt,nt,nt
COc1ccc(S(=O)(=O)N(CC(=O)NCc2ccccn2)Cc2ccccc2)cc1,-5,0,0,-7,-2,nt,nt
